Experimental findings from PubChem BioAssay (EPA / NIEHS) are described below.

Inconclusive results are not listed. The source made the active and inactive calls. Rule for the calls: active = hit-call score of the fitted dose curve at least 0.9, where 1 is the maximum; inconclusive = response in the unintended direction; inactive = score below 0.9.

Sequence of Bile acid receptor (Homo sapiens) (Q96RI1 whole entry, looked up, the tested form may be a part): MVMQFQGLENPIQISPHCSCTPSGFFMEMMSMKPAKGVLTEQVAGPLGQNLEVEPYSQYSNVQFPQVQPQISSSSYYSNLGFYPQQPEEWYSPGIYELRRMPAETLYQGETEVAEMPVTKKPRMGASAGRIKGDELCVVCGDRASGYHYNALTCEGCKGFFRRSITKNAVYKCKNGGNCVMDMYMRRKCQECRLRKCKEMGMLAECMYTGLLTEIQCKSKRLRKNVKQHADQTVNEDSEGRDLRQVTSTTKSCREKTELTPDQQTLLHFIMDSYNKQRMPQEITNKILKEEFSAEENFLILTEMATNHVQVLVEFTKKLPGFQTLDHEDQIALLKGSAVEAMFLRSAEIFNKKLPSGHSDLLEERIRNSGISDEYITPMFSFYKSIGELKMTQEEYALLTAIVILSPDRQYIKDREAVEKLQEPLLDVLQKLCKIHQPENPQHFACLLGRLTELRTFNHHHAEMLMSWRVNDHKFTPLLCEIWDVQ

The test addresses Bile acid receptor (Homo sapiens) (UniProt Q96RI1). The test can be described thus: ATG_FXR_TRANS: Attagene TRANS-FACTORIAL HepG2 Assay for Farnesoid X Receptor (FXR) (AID 2282979).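 Note: hits raise reporter mRNA above DMSO so AC50 marks FXR activation.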 Conditions: HepG2 Attagene TRANS FXR-GAL4 reporter transcription. As for the experimental part: ATG_TRANS is a cell-based, multiplexed-readout assay that uses HepG2, a human liver cell line, with measurements taken at 24 hours after chemical dosing in a 24-well plate.ATG_FXR_TRANS is one of 30 assay component(s) measured or calculated from the ATG_TRANS assay. It is designed to make measurements of mRNA induction, a form of inducible reporter, as detected with fluorescence intensity signals by Reverse transcription polymerase chain reaction (RT-PCR) and Capillary electrophoresis technology.Data from the assay component ATG_FXR_TRANS was analyzed into 1 assay endpoint. This assay endpoint, ATG_FXR_TRANS, was analyzed in the positive analysis fitting direction relative to DMSO as the negative control and baseline of activity. Using a type of inducible reporter, measures of mRNA for gain-of-signal activity can be used to understand the reporter gene at the transcription factor-level as they relate to the gene NR1H4. Furthermore, this assay endpoint can be referred to as a primary readout, because this assay has produced multiple assay endpoints where this one serves a reporter gene function. To generalize the intended target to other relatable targets, this assay endpoint is annotated to the nuclear receptor intended target family, where the subfamily is non-steroidal.
Human liver HepG2 cells are transiently transfected with multiple reporter transcription units (MRTUs) in 6-well plates using FuGene 6 reagent (Roche; 3 ml FuGene/1 mg DNA). The MRTU constructs are regulated by a cis-regulating element (promoter). […] A major difference between the CIS and TRANS system is that in CIS activities of endogenous TFs are measured, whereas the TRANS assay evaluates changes in activities of exogenous, chimeric NR-Gal4 proteins. […] At the end of 24 hour incubation, total RNA was isolated using TriZol reagent (Invitrogen). The isolated RNA is then reverse-transcribed using oligo(dT) primer and Mo-MLV reverse transcriptase (Invitrogen) with DNAse I (Ambion) treatment for 30 min. The one-tenth of the produced cDNA was amplified by PCR using Taq DNA polymerase (Invitrogen) and two reporter sequence-specific primers. The PCR products were fluorescently labeled by primer extension with 6-arboxyfluorescein (6-FAM) 5'-labeled reporter sequence-specific primer (2 min at 95 C, 20 s at 68 C and 10 min at 72 C) and these products were digested with 5U of HpaI (New England Biolabs) for 2h at 37 C. The fragments were purified using Qiaquick PCR columns (Qiagen), analyzed on an ABI 3130xL genetic analyzer (Applied Biosystems) with peak positions identified by using a set of X-rhodamine (ROX)-labeled MapMarker1000 molecular weight standards (BioVentures). The raw capillary electrophoresis data was processed using Attagraph software (Attagene).
In the case of `CCC(Cc1c(I)cc(I)c(N)c1I)C(=O)O` (stereo not given), the compound was classed as inactive. For `O=C(O)C(F)(F)C(F)(F)C(F)(F)C(=O)O` the value was “inactive”; for `O=C1c2c(O)ccc(Nc3ccc(CCO)cc3)c2C(=O)c2c([N+](=O)[O-])ccc(O)c21`, “inactive”. For the compound `CCn1c2ccccc2c2ccccc21`, the compound was classed as inactive. In the case of `CC(C)(C)C(=O)C1C(=O)c2ccccc2C1=O` it was “inactive”. In the case of `OCCCC(F)(F)C(F)(F)C(F)(F)C(F)(F)C(F)(F)C(F)(F)C(F)(F)C(F)(F)F` it was “inactive”; in that of `CO[Si](C)(CCC(F)(F)C(F)(F)C(F)(F)C(F)(F)C(F)(F)C(F)(F)F)OC`, “inactive”. In the case of `CCCCCCCCCCCCCC[P+](CCCC)(CCCC)CCCC` it was “inactive”.

Turning to `C=C(C)CCCC`, the compound was called inactive.

For the compound `Cc1ccc2c(c1)OCC(=O)CO2`, the compound was called inactive. In the case of `CCCC(=O)OCC(COC(=O)CCC)OC(=O)CCC`, the call was inactive. In the case of `CCCCCCCCCc1ccc(OCCO)cc1` it was “inactive”; in that of `CN(C)C(C)(C)CO`, “inactive”; in that of `CCN(CC)c1ccc(N=Nc2ccccc2)cc1`, “inactive”. In the case of `CCOC(=O)CCC(C)=O` it was “inactive”.

For the compound `CCCCCCCCCCCCCCCCC`, the result was inactive.

Regarding `NC(=O)C(F)(F)C(F)(F)C(F)(F)C(F)(F)C(F)(F)C(F)(F)C(F)(F)F`, the call was inactive. For `CCN(CC)c1ccc(C=O)c(O)c1` the value was “inactive”.

As to `NC(=O)C(F)(F)C(F)(F)C(F)(F)F`, the compound was classed as inactive. For `C=C(C)C(=O)OCC(F)(F)C(F)(F)C(F)(F)C(F)F` the value was “inactive”; for `N#CCCOCCC#N`, “inactive”. On to `CCN(CC)c1ccc(C=O)cc1`, for which the compound was classed as inactive.

As to `Oc1ccc2c(c1)CCC2`, the result was inactive.

With `FC(F)(F)C(F)(F)C(F)(F)C(F)(F)C(F)(F)C(F)(F)CC[Si](Cl)(Cl)Cl`, the outcome was inactive. Regarding `Nc1cccnc1N`, the result was inactive. In the case of `Cc1cc(O)c(C(C)(C)C)cc1C(C)(C)C` it was “inactive”.

For the compound `CCCCCCCC/C=C\CCCCCCCC(=O)N(C)CC(=O)O`, the compound was classed as inactive. For the compound `OCC(F)(F)C(F)(F)C(F)(F)C(F)(F)C(F)(F)C(F)(F)C(F)(F)C(F)(F)CO`, the call was inactive. In the case of `F[Si-2](F)(F)(F)(F)F` it was “inactive”. For the compound `O=C(c1ccccc1)c1ccc(O)cc1O`, the compound was called inactive. For `O=C(F)C1(F)C(F)(F)C(F)(F)C(F)(F)C(F)(F)C1(F)F` the value was “inactive”; for `O=C1C=CC(=O)N1c1ccc(Cc2ccc(N3C(=O)C=CC3=O)cc2)cc1`, “inactive”. In the case of `CCOC(=O)CC(=O)C(F)(F)C(F)(F)F` it was “inactive”; in that of `Cc1ccc(O)c(-n2nc3ccccc3n2)c1`, “inactive”. For `C[C@]12CC[C@H]3C(=CCc4cc(O)ccc43)[C@@H]1CCC2=O` the value was “inactive”; for `CC(=O)C=O`, “inactive”.

Turning to `CC(O)C#CC(C)O` (stereo not given), the result was inactive. For `CN(C(=O)C(F)(F)C(F)(F)C(F)(F)F)[Si](C)(C)C` the value was “inactive”; for `NCC(F)(F)C(F)(F)C(F)(F)C(F)(F)C(F)(F)C(F)(F)F`, “inactive”. For `CC(C)(C)c1cc(CCC(=O)NCCCCCCNC(=O)CCc2cc(C(C)(C)C)c(O)c(C(C)(C)C)c2)cc(C(C)(C)C)c1O` the value was “inactive”.
